From PubChem
Pf apPOL block: Pf-apPOL DNA polymerase inhibition. AID 1794808. inhibition, % at 10 µM. actives 0.25% (n = 210,000). Recombinant Pf-apPOL, molecular beacon fluorescence, 1.5 h
mHTT-CaM PPI inh: disrupts binding of mutant huntingtin to calmodulin; P42858; inhibition, % at 15 µM; actives 3.6% (n = 190,000); AlphaScreen His-mHTT/GST-CaM binding, luminescence;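 further: 0% = both proteins with DMSO and 100% = one protein alone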
Target sequence (P42858 whole entry, looked up, stated change not applied): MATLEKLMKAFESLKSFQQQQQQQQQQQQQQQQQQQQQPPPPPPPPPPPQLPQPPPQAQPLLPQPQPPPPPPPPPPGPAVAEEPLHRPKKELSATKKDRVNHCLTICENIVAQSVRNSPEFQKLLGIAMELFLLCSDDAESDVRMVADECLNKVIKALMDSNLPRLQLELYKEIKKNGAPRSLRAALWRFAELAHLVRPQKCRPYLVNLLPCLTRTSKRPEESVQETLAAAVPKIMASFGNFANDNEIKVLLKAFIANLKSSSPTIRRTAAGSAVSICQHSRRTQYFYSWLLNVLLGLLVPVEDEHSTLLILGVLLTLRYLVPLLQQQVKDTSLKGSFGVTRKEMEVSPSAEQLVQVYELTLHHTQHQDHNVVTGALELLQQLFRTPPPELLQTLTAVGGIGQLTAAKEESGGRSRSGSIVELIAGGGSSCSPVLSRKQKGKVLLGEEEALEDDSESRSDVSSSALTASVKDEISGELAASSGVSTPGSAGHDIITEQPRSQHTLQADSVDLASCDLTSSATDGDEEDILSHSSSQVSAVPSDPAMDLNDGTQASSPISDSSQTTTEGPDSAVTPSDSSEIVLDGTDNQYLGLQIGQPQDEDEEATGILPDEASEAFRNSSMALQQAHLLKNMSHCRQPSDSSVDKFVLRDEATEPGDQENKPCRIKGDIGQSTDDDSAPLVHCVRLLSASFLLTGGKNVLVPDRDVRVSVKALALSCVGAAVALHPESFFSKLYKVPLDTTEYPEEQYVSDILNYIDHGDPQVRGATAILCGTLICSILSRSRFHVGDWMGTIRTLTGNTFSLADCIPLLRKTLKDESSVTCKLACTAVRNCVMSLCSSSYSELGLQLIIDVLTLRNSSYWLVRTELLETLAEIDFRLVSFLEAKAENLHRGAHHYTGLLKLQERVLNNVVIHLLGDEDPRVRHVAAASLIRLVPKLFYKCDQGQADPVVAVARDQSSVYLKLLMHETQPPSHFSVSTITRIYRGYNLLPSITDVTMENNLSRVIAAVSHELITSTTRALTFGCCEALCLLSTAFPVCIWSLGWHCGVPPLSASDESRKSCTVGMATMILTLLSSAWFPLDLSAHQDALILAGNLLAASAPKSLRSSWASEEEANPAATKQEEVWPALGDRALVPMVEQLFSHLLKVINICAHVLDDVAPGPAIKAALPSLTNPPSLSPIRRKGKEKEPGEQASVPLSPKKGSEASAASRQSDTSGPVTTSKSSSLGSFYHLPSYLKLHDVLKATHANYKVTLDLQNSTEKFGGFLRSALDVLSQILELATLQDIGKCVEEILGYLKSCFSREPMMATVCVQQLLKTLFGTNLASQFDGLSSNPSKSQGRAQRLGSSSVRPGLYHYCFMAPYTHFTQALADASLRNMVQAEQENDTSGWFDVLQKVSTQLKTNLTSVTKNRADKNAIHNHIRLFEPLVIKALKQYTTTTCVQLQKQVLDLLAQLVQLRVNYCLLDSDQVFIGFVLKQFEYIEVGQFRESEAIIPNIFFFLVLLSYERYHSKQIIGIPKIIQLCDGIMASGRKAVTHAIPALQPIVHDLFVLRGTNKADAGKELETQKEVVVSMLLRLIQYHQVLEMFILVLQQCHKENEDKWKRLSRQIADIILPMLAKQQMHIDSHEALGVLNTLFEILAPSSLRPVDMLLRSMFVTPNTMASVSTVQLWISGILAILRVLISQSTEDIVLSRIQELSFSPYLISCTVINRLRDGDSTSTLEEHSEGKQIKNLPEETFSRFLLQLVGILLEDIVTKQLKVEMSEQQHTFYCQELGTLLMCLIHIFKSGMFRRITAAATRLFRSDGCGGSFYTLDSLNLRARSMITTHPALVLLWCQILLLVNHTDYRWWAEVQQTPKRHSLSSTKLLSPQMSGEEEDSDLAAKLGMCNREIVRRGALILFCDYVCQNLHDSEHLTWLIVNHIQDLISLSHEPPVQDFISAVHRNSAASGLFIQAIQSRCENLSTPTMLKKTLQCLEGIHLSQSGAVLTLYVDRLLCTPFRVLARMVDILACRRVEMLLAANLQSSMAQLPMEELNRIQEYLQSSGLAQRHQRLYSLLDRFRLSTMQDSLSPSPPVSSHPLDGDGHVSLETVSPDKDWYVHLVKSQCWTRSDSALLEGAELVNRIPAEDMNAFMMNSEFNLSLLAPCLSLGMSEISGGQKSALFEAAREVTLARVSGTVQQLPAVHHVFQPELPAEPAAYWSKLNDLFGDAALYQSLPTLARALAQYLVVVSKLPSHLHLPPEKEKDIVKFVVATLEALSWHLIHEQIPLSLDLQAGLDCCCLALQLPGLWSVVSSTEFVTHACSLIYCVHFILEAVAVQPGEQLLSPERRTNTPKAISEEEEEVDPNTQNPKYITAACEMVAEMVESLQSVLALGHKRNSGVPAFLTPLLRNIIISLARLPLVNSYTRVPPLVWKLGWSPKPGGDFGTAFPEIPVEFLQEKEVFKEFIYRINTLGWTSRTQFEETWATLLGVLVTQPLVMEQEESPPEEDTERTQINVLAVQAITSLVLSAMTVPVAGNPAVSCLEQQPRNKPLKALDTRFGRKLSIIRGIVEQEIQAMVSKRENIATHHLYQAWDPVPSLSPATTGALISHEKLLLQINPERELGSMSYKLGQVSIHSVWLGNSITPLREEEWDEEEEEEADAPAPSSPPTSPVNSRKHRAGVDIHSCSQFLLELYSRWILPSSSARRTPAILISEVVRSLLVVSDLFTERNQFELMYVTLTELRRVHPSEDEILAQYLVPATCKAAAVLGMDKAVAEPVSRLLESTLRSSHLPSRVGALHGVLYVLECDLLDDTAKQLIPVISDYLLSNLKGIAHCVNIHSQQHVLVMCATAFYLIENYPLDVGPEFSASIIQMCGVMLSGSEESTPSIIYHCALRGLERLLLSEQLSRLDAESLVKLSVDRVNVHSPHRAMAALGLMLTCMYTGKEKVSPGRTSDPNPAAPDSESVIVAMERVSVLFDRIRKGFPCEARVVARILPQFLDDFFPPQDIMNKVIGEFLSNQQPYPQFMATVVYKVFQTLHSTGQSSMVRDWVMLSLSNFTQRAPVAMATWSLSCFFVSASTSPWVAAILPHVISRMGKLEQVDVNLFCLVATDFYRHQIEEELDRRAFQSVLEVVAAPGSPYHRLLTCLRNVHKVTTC
Active calls of the source: *; ! = a repeat was not active. Compounds with a hit are over-represented: about 3.5% of the library has one in this group of screens. No stated cut-off is given here; in the data, active means inhibition above about 50%; inactive means the rest.

Screening Nc1ccc2nc(-c3ccc(-c4nc5ccc(N)cc5[nH]4)cc3)[nH]c2c1 returned Pf apPOL block 68* and mHTT-CaM PPI inh 35.
Screening COc1ccc(C(=O)C[n+]2cc(Br)cc3ccccc32)cc1[N+](=O)[O-] returned Pf apPOL block 0 and mHTT-CaM PPI inh 44.
`CCC(=O)N1CCc2cc(N3CC(C(=O)Nc4ccc(OC)c(Cl)c4)CC3=O)ccc21` (centres undefined) gave Pf apPOL block -3 and mHTT-CaM PPI inh 1.
Screening CC(C)(Oc1ccc(Cl)cc1)C(=O)N1CCN(c2cccc(Cl)c2)CC1 returned Pf apPOL block -6 and mHTT-CaM PPI inh 20.
COc1ccc(C(=O)Nc2ccccc2)cc1S(=O)(=O)Nc1ccc(Cl)cc1 was read as Pf apPOL block -6 and mHTT-CaM PPI inh 4.
`Cc1c(C(=O)Nc2ccc3c(c2)OCO3)sc2ncn(C)c(=O)c12` gave Pf apPOL block 5 and mHTT-CaM PPI inh 2.
`O=C(CSc1nccc(-c2cccs2)n1)c1ccccc1` gave Pf apPOL block -5.
Screening COc1ccccc1CN1CCc2nc(Nc3ccccc3OC)ncc2C1 returned Pf apPOL block -1 and mHTT-CaM PPI inh 21.
Screening Nc1nc(SCC(=O)NCc2ccccc2Cl)[nH]c(=O)c1NC(=O)c1ccccc1 returned Pf apPOL block 0 and mHTT-CaM PPI inh -8.
`Cc1ccc(-c2cc(O)cc3sc(=O)oc23)cc1` gave Pf apPOL block -4 and mHTT-CaM PPI inh 75*.
`CCN1/C(=C/c2cccc[n+]2C)C=Cc2ccccc21` gave Pf apPOL block 3 and mHTT-CaM PPI inh 19.
Screening CN(C)S(=O)(=O)N1CCN(Cc2nc3ccccc3[nH]2)CC1 returned Pf apPOL block -4 and mHTT-CaM PPI inh -15.
For CCC(C)NC(=O)N1CCC2(CC1)Nc1cc(F)ccc1-n1cccc12 (centres undefined) the results were Pf apPOL block -3 and mHTT-CaM PPI inh 37.
For CCC(C)NC(=O)c1cnn2c(C)c(Cc3cccc(Br)c3)c(C)nc12 (centres undefined) the results were Pf apPOL block -4 and mHTT-CaM PPI inh 74*.
For O=[N+]([O-])c1ccccc1/C=C/CN1CCN(c2ccccn2)CC1 the results were Pf apPOL block 0 and mHTT-CaM PPI inh 10.
`N#Cc1c(N2CCOCC2)nsc1-c1ccccc1Cl` gave Pf apPOL block -8.
`NC(N)=NC(N)=Nc1cc(-c2cccs2)[nH]n1` gave Pf apPOL block 2.
N#CC(=NNc1ccc(F)cc1F)C(=O)C1CC1 was read as Pf apPOL block -2.
Cc1ccc2c(c1C)-n1cccc1C1(CCN(C(=O)Cc3ccccc3Cl)CC1)N2 was read as Pf apPOL block -9 and mHTT-CaM PPI inh 56*.
`Clc1cccc(-c2nc(-c3ccc4nncn4c3)no2)c1` gave Pf apPOL block -5 and mHTT-CaM PPI inh 1.
`O=C(c1cccc(Br)c1)N1CCC(n2c(-c3ccoc3)nc3cccnc32)C1` (centres undefined) gave Pf apPOL block -1 and mHTT-CaM PPI inh 55*.
For CC1CCCN(Cc2c(O)ccc3c2OC(=Cc2ccco2)C3=O)C1 (centres undefined) the results were Pf apPOL block -4 and mHTT-CaM PPI inh 4.
O=[N+]([O-])/C=C/c1ccc(-c2ccc(Br)cc2)o1 was read as Pf apPOL block -3 and mHTT-CaM PPI inh 51*.
CCN(CC)CCNC(=O)c1cccc(CN2C(=O)C3CCCN3C(=O)c3ccccc32)c1 (centres undefined) was read as Pf apPOL block -1 and mHTT-CaM PPI inh -1.
For COCC(=O)NC(c1ccccc1)c1cc(Cl)c2cccnc2c1O (centres undefined) the results were Pf apPOL block -10 and mHTT-CaM PPI inh 100*.
For Cc1ccc(C)c(N2CCN(C(=O)c3cn4c(n3)CCCC4)CC2)c1 the results were Pf apPOL block -5 and mHTT-CaM PPI inh 51*.
COc1cccc(N2CCC(C(=O)NCC3CCCO3)C2=O)c1 (centres undefined) was read as Pf apPOL block -2 and mHTT-CaM PPI inh -2.
For CC(C)C(=O)N1CCCC(COc2ccc(C(=O)N3CCOCC3)cc2)C1 (centres undefined) the results were Pf apPOL block -4 and mHTT-CaM PPI inh -1.
Screening N#CC1=C(N)C(C#N)(C#N)C(c2ccccc2)C2CCCC=C12 (centres undefined) returned Pf apPOL block 1 and mHTT-CaM PPI inh 18.
Screening COc1cccc(CN2CCc3c(cc(C(=O)NCc4cccnc4)n3C)C2)c1 returned Pf apPOL block -5 and mHTT-CaM PPI inh 9.
Screening COC(=O)c1sc2scc(C)c2c1C returned Pf apPOL block 64*!.
`CN1C(=CC=Cc2cc[n+](CCO)c3ccccc23)Sc2ccccc21` gave Pf apPOL block 78* and mHTT-CaM PPI inh 95*.
`O=C(Nc1ccc2nc(-c3ccco3)c(-c3ccco3)nc2c1)N1CCOCC1` gave Pf apPOL block -5 and mHTT-CaM PPI inh 76*.
